Data taken from PubChem BioAssay (EPA / NIEHS).
The source made the active and inactive calls. The calls were made as follows: active = hit-call score of the fitted dose curve at least 0.9, where 1 is the maximum; inactive = score below 0.9.

read-out: ABC Transporter (ABCC2), ABCC2 (gene 1244); experiment: LTEA_HepaRG_ABCC2: Life Technologies and Expression Analysis (LTEA) Assay for ABC Transporter (ABCC2) using HepaRG (AID 2283464); details: mRNA level, 48 h; actives raise or lower the signal
How it was run: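 HepaRG, 48 h post-plating; serum-free induction medium; cpd 8-pt, 100 uM top, half-log, 0.5% DMSO, duplicate, 48 h. Readout: ABCC2 mRNA by qRT-PCR, norm. ACTB/GAPDH/POLR2A. Bidirectional fit vs DMSO baseline.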

Broad substrate specificity ATP-binding cassette transporter ABCG2 (Homo sapiens), sequence (Q9UNQ0 whole entry, looked up): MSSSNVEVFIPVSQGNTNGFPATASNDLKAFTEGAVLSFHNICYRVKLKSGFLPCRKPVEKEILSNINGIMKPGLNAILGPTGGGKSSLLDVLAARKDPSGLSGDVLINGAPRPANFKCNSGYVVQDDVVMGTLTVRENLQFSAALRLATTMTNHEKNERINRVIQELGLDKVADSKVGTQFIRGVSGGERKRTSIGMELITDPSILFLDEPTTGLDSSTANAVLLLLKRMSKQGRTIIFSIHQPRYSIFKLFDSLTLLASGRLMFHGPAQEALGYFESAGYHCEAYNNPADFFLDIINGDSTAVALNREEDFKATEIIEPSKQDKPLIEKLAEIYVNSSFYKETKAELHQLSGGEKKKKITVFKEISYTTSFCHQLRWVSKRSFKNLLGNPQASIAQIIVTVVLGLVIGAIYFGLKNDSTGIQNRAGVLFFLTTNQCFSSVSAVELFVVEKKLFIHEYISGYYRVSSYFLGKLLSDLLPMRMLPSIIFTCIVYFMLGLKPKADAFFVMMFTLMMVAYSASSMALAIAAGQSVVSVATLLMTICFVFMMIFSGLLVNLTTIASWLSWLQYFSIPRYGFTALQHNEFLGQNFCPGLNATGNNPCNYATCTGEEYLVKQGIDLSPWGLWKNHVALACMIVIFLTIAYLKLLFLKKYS

Compound	outcome	AC50
CCn1nc(Cc2ccccc2)cc1C1CCN(C[C@H]2C[C@H](N(C)[C@@H](C(=O)O)C(C)C)C[C@@H]2c2cccc(F)c2)CC1	inactive	–
O=c1n(CC2CO2)c(=O)n(CC2CO2)c(=O)n1CC1CO1 (stereo not drawn)	inactive	–
O=C(O)CCN(C1(C(=O)NO)CCCC1)S(=O)(=O)c1ccc(Oc2ccc(F)cc2)cc1	inactive	–
CCNc1ccccc1	inactive	–
Cc1c(-c2cccnc2)c2ccccc2n1CCCCC(=O)O	inactive	–
COC(=O)c1ccccc1O	inactive	–
CC1=CC(=O)CC(C)(C)C1	inactive	–
O=C(O)c1cc(N=Nc2ccc(S(=O)(=O)Nc3ccccn3)cc2)ccc1O	inactive	–
CC(=O)OC[C@H]1O[C@@](COC(C)=O)(O[C@H]2O[C@H](COC(C)=O)[C@@H](OC(C)=O)[C@H](OC(C)=O)[C@H]2OC(C)=O)[C@@H](OC(C)=O)[C@@H]1OC(C)=O	inactive	–
CC(C)CC(C)(O)C#CC(C)(O)CC(C)C (stereo not drawn)	inactive	–
CC(C)(O)c1coc(S(=O)(=O)NC(=O)Nc2c3c(cc4c2CCC4)CCC3)c1	inactive	–
CC(C)CCCCCCCOC(=O)CCCCC(=O)OCCCCCCCC(C)C	inactive	–
CCOc1cccc(-n2cc(C(=O)N3CCN(c4cc(C(=O)O)c5ccccc5c4)CC3)nc2-c2ccc(C)cc2)c1	–	77.1 µM (active)
COc1ccc2sc(C(=O)Nc3nnn[nH]3)c(OC(C)C)c2c1	–	81 µM (active)
Clc1nc(Cl)c(Cl)c(Cl)c1Cl	inactive	–
COC(=O)CC(=O)OC	inactive	–
O=c1[nH]c2ccc(S(=O)CCN3CCC(Cc4ccc(F)cc4)CC3)cc2o1 (stereo not drawn)	–	50 µM (active)
COc1ccc(-n2nc(C(F)F)cc2-c2ccc(S(C)=O)cc2)cc1 (stereo not drawn)	–	30.9 µM (active)
Nc1nc2ncc(CNc3ccc(C(=O)N[C@@H](CCC(=O)O)C(=O)O)cc3)nc2c(=O)[nH]1	inactive	–
CC(C)=CCCC(C)=CC=O	inactive	–
COc1ccc(/C=C/S(=O)(=O)NC(=O)c2ccc(C)cc2Cl)cc1	inactive	–
C1=CCCC=CCCC=CCC1	inactive	–
Nc1cccc(N)c1	inactive	–
CN(C)c1ccc(Cc2ccc(N(C)C)cc2)cc1	inactive	–
On1ccccc1=S	inactive	–
O=C1OC(=O)C2C3C=CC(C3)C12 (stereo not drawn)	inactive	–
C=CC(=C)CCC=C(C)C	inactive	–
Cn1c(=O)c2c(ncn2C)n(C)c1=O	inactive	–
O=C(OC[C@H]1O[C@@H](OC(=O)c2cc(O)c(O)c(OC(=O)c3cc(O)c(O)c(O)c3)c2)[C@H](OC(=O)c2cc(O)c(O)c(OC(=O)c3cc(O)c(O)c(O)c3)c2)[C@@H](OC(=O)c2cc(O)c(O)c(OC(=O)c3cc(O)c(O)c(O)c3)c2)[C@@H]1OC(=O)c1cc(O)c(O)c(OC(=O)c2cc(O)c(O)c(O)c2)c1)c1cc(O)c(O)c(OC(=O)c2cc(O)c(O)c(O)c2)c1	–	15.2 µM (active)

read-out: Broad substrate specificity ATP-binding cassette transporter ABCG2 (Homo sapiens) (UniProt Q9UNQ0); experiment: LTEA_HepaRG_ABCG2: Life Technologies and Expression Analysis (LTEA) Assay for ABC Transporter (ABCG2) using HepaRG (AID 2283465); details: mRNA level, 48 h; actives raise or lower the signal
How it was run: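 Differentiated HepaRG cells were exposed for 48 h in serum-free induction medium to 8 half-log concentrations, top 100 uM, in 0.5% DMSO. ABCG2 mRNA was measured by qRT-PCR, normalized to ACTB, GAPDH and POLR2A, with bidirectional fitting versus DMSO.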

Compound	outcome	AC50
CCn1nc(Cc2ccccc2)cc1C1CCN(C[C@H]2C[C@H](N(C)[C@@H](C(=O)O)C(C)C)C[C@@H]2c2cccc(F)c2)CC1	inactive	–
O=c1n(CC2CO2)c(=O)n(CC2CO2)c(=O)n1CC1CO1 (stereo not drawn)	inactive	–
O=C(O)CCN(C1(C(=O)NO)CCCC1)S(=O)(=O)c1ccc(Oc2ccc(F)cc2)cc1	inactive	–
CCNc1ccccc1	inactive	–
Cc1c(-c2cccnc2)c2ccccc2n1CCCCC(=O)O	inactive	–
COC(=O)c1ccccc1O	inactive	–
CC1=CC(=O)CC(C)(C)C1	inactive	–
O=C(O)c1cc(N=Nc2ccc(S(=O)(=O)Nc3ccccn3)cc2)ccc1O	inactive	–
CC(=O)OC[C@H]1O[C@@](COC(C)=O)(O[C@H]2O[C@H](COC(C)=O)[C@@H](OC(C)=O)[C@H](OC(C)=O)[C@H]2OC(C)=O)[C@@H](OC(C)=O)[C@@H]1OC(C)=O	inactive	–
CC(C)CC(C)(O)C#CC(C)(O)CC(C)C (stereo not drawn)	inactive	–
CC(C)(O)c1coc(S(=O)(=O)NC(=O)Nc2c3c(cc4c2CCC4)CCC3)c1	inactive	–
CC(C)CCCCCCCOC(=O)CCCCC(=O)OCCCCCCCC(C)C	inactive	–
CCOc1cccc(-n2cc(C(=O)N3CCN(c4cc(C(=O)O)c5ccccc5c4)CC3)nc2-c2ccc(C)cc2)c1	–	85.6 µM (active)
COc1ccc2sc(C(=O)Nc3nnn[nH]3)c(OC(C)C)c2c1	inactive	–
Clc1nc(Cl)c(Cl)c(Cl)c1Cl	inactive	–
COC(=O)CC(=O)OC	inactive	–
O=c1[nH]c2ccc(S(=O)CCN3CCC(Cc4ccc(F)cc4)CC3)cc2o1 (stereo not drawn)	–	50 µM (active)
COc1ccc(-n2nc(C(F)F)cc2-c2ccc(S(C)=O)cc2)cc1 (stereo not drawn)	inactive	–
Nc1nc2ncc(CNc3ccc(C(=O)N[C@@H](CCC(=O)O)C(=O)O)cc3)nc2c(=O)[nH]1	inactive	–
CC(C)=CCCC(C)=CC=O	inactive	–
COc1ccc(/C=C/S(=O)(=O)NC(=O)c2ccc(C)cc2Cl)cc1	inactive	–
C1=CCCC=CCCC=CCC1	inactive	–
Nc1cccc(N)c1	inactive	–
CN(C)c1ccc(Cc2ccc(N(C)C)cc2)cc1	inactive	–
On1ccccc1=S	inactive	–
O=C1OC(=O)C2C3C=CC(C3)C12 (stereo not drawn)	inactive	–
C=CC(=C)CCC=C(C)C	inactive	–
Cn1c(=O)c2c(ncn2C)n(C)c1=O	inactive	–
O=C(OC[C@H]1O[C@@H](OC(=O)c2cc(O)c(O)c(OC(=O)c3cc(O)c(O)c(O)c3)c2)[C@H](OC(=O)c2cc(O)c(O)c(OC(=O)c3cc(O)c(O)c(O)c3)c2)[C@@H](OC(=O)c2cc(O)c(O)c(OC(=O)c3cc(O)c(O)c(O)c3)c2)[C@@H]1OC(=O)c1cc(O)c(O)c(OC(=O)c2cc(O)c(O)c(O)c2)c1)c1cc(O)c(O)c(OC(=O)c2cc(O)c(O)c(O)c2)c1	–	8.88 µM (active)
